Bioassay records deposited in PubChem BioAssay by Bradner/Qi Labs at DFCI.
This is one part of a sample in which hits are shown more often than they occur.
CBX7 inh: CBX7 inhibition, primary AlphaScreen; O95931; AlphaScreen His6-CBX7 / biotin-H3K27me3 peptide binding; hits give low values; normalised signal (fraction of DMSO) (no concentration beside the values); 1.1% of 66,000 active; AID 1224903; in the data active = normalised signal below about 0.5
Target sequence (O95931 whole entry, looked up): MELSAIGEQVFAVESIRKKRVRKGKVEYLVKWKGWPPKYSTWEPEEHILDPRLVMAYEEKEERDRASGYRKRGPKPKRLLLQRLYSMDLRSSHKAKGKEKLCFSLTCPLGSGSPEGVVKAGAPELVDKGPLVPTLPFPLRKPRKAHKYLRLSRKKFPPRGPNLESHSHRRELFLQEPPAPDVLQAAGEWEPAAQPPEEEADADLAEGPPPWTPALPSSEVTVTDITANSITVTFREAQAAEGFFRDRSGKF
* marks the source's active call; other numbers are inactive results; ! = a repeat was not active.

SMILES	CBX7 inh
COc1ccc2[nH]c(C)c(CCNCC(C)Cc3ccc4c(c3)OCO4)c2c1 (stereo not given)	0.34*
CCN(Cc1ccccc1)S(=O)(=O)c1ccc(C(=O)Nc2nnc(C)o2)cc1	0.0031*
Cc1ccn2c(Nc3ccccc3)c(-c3ccccn3)nc2c1	0.06*
COc1ccc(-c2csc(NC(=O)c3cccc(Oc4ccccc4)c3)n2)c(OC)c1	0.91
COc1ccc(OC)c(Nc2nc(-c3sc(C)nc3C)cs2)c1	0.84
CCCC1=Nc2cc(C(=O)NCc3ccc4c(c3)OCO4)ccc2Sc2ccccc21	0.87
COc1ccc(-c2cc(C(=O)NC(C)C)c3cc(C(C)C)ccc3n2)cc1	0.96
COc1ccc(NC(=O)NCCCN2CCN(c3ccc(F)cc3)CC2)cc1	0.95
COCCNC(=O)c1c[nH]c2ccc(S(=O)(=O)Nc3ccc4c(c3)OCCO4)cc2c1=O	0.9
CC(C)N1C(=O)CCC1C(=O)NCc1ccccc1 (stereo not given)	1.1
COc1cccc(CNc2sc3c(c2C(=O)Nc2ccc(OC)cc2OC)CCC3)c1	0.73
O=C(Nc1ccc(F)c(Cl)c1)C1OC2OC3(CCCCC3)OC2C2OC3(CCCCC3)OC12 (stereo not given)	0.94
Cc1ccc2c(c1)-c1c(cnn1CC(=O)N1CCN(Cc3ccccc3)CC1)CO2	0.94
N#Cc1nc(COc2ccccc2F)oc1N1CCCCCC1	0.56
COc1cccc(-c2nc(-c3ccccc3)c(-c3cccs3)[nH]2)c1	0.95
CCC(C)NC(=O)CN1C(=O)COc2ccc(S(=O)(=O)N3CC(C)CC(C)C3)cc21 (stereo not given)	0.99
COc1ccc(C(=O)NC(C)C(c2cccs2)N2CCOCC2)c(OC)c1 (stereo not given)	1
CCC(=O)Nc1nc(C)c(-c2csc(Nc3ccccc3OC)n2)s1	0.83
COc1ccc(Nc2c(-c3ccccn3)nc3ccc(Br)cn23)cc1	0.84
COCCCNC(=O)CSc1nc(-c2ccc(C)cc2)[nH]c1-c1ccc(Cl)cc1	0.86
Cc1cccc(C)c1NC(=O)C(c1ccccc1)N1CCc2ccccc21 (stereo not given)	0.87
O=C(Nc1ccc(S(=O)(=O)Nc2nccs2)cc1)c1ccccc1Br	1
Nc1c2c(nc3ccccc13)N(c1ccc(Cl)c(Cl)c1)CC2	1
Cc1ccc(C(=O)CC2(O)C(=O)N(Cc3ccc(Cl)cc3)c3ccccc32)cc1 (stereo not given)	0.73
Cc1oc(-c2cccc(Cl)c2)nc1Cn1c(SCc2ccc(F)cc2)nc2ccncc21	0.96
SMILES	CBX7 inh
Cc1ccccc1NC(=O)Cn1cc(C(=O)c2ccccc2)c2ccccc21	0.88
COc1ccccc1C(=O)NCCc1c(C)[nH]c2ccc(OC(F)(F)F)cc12	0.64
COc1ccc(-c2cc(-c3c(O)c(OC)c4occc4c3OC)[nH]n2)cc1OC	0.45*
COc1cc(Nc2nc(-c3ccc(C4CCCCC4)cc3)cs2)c(OC)cc1Cl	0.46*!
Cc1ccc(Nc2nc(-c3ccc(-c4ccccc4)cc3)cs2)cc1Cl	0.88
Cc1cc(C)cc(Nc2cc(C(=O)NC(C)CCc3ccccc3)c3ccccc3n2)c1 (stereo not given)	1.3
Cc1ccc2nc(-c3ccccn3)c(Nc3ccc(F)cc3)n2c1	0.21*
COc1ccc(-c2n[nH]c(C)c2-c2ccccc2)c(O)c1C	0.74
CCOc1ccc(Nc2nc(-c3c(C)nc4ncccn34)cs2)cc1	0.88
O=C(CC(C(=O)N1CCc2ccccc21)n1ccnc1)NCCN1CCCCCC1 (stereo not given)	0.34*
Cc1cc2c(cc1C)NC(CC(=O)Nc1ccc(OC(F)F)cc1)C(=O)N2 (stereo not given)	0.98
CCOc1ccc(CNC(=O)CCCc2cn(C)c3ccccc23)cc1OC	0.87
O=C(Nc1nc2ccccc2s1)c1ccccc1Oc1ccccc1	1.1
Cc1ccc(-c2csc(NC(=O)c3ccc(S(=O)(=O)N(C)c4ccccc4)cc3)n2)cc1	1
Fc1ccc(-c2[nH]c(-c3c[nH]c4ccccc34)nc2-c2ccccc2)cc1	0.42*
CCCCOc1ccc(C(=O)Nc2nc3ccc(C)cc3s2)cc1	1
COCCN(CCOC)S(=O)(=O)c1ccc(C(=O)Nc2nnc(C3CC3)o2)cc1	0.54
CC(C)CNC(=O)c1cc(-c2cccc(Cl)c2)on1	1.2
CCn1c(Cc2c(C)[nH]c3ccccc23)nnc1SCC(=O)Nc1ccc(C(C)=O)cc1	0.98
CC(=O)N1CCc2cc(S(=O)(=O)NCCC(=O)Nc3ccc(F)cc3F)ccc21	0.9
O=C(Nc1ccc(OC(F)(F)F)cc1)c1cnc2ccccn2c1=O	0.98
COc1cccc(Nc2nc(-c3ccc(F)cc3)cs2)c1	0.47*
CCOc1ccc(-n2c(-c3ccc(OC)cc3)cc3c2CC(C)(C)CC3=O)cc1	0.4*
Cc1ccc(CNc2ccc3c(c2)nc(C)n3C)cc1	0.96
c1ccc(-c2nnc(Nc3ccccn3)c3ccccc23)cc1	0.9
